Source: PubChem BioAssay
Only some compounds are listed: those with a hit (about 4.2% of all), similar ones and a draw of the others.
uPA surface inh: inhibitors of cell surface uPA generation; cell surface uPA generation assay, qHTS; Potency, µM (series often up to 38.3 µM), for the others: top-dose activity change, negative = inhibition, actives largely listed as inhibitors; 330,000 tested, 0.31% active; active = well fitted inhibition curve with a large enough effect; inconclusive = small, poorly fitted or top-dose-only effect; inactive = no such curve, though single readings can be large or run the other way; tested in mouse RAW 264.7 cells; also: potency is read from the fitted curve at half-maximal effect; % is scaled to controls: 0 for no effect and ±100 for the full control effect; nearly all actives have a fitted effect of over 55% in size
Sfp PPTase inh: inhibitors of Bacillus subtilis Sfp phosphopantetheinyl transferase | Q9F4F7 | Biochemical Sfp PPTase activity, qHTS | Potency, µM, for the others: largest response in the series, negative = inhibition, actives largely listed as inhibitors | 310,000 tested, 3.5% active;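 also: the enzyme is Sfp with the accession as filed and its product quenches rhodamine fluorescence; potency is read from the fitted curve at half-maximal effect; 0% = enzyme reaction without inhibitor and -100% = no enzyme wells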
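Sfp 15 nM + cpd, 15 min RT; start w/ rhodamine-CoA 5 uM, BHQ-2-YbbR 12.5 uM (final); 50 mM Hepes pH 7.6, 10 mM MgCl2, 0.01% NP-40, 0.01% BSA; read 525/598 nm at 0 and 30 min.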
TCR act: T cell receptor activation. 330,000 tested, under 10 active. primary human leukocytes, anti-CD3, IL-2 HTRF, 48 h. Potency, µM (series often up to 9.22 µM), for inactives: top-dose activation of IL-2 secretion, hits mostly activators; also: % of control where 0% means no effect
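Readout: HTRF IL-2, Eu-cryptate/d2 antibody pair, 320nm excitation, 665nm emission. Stimulus: a-CD3 beads, no co-stimulation. Cells: primary human leukocytes. Exposure: 48 hr with compound.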
ClpP mod: qHTS Assay for Activators of ClpP; ATP-dependent Clp protease proteolytic subunit (Bacillus subtilis (strain 168)), P80244; purified B. subtilis ClpP, FRET peptide cleavage, 20 min; Potency, µM (doses to about 57.5 µM), for the others: at the top dose activity change, negative = active; 340,000 tested, 1.9% active; active = well fitted falling curve with a large enough effect; inconclusive = small, poorly fitted or top-dose-only effect; inactive = no such curve, though single readings can be large or run the other way; also: potency is read from the fitted curve at half-maximal effect; the source files actives as falling curves though it sought activators and does not explain the sign; nearly all actives have a fitted effect of over 65% in size
Target sequence (P80244 whole entry, looked up): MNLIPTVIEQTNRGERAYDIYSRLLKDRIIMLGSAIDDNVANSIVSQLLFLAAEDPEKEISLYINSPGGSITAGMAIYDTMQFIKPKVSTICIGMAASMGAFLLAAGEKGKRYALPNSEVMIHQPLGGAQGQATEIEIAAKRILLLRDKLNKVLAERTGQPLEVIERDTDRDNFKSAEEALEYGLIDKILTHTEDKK
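Buffer: 100 mM Tris/HCl pH8, 100 mM KCl, 0.05% low protease BSA, 2.5% glycerol, 0.01% Tween-20. ClpP 10 microg/mL final; 20 min RT; delta FRET normalized to ADEP and DMSO controls.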
* marks the source's active call; other numbers are inactive results; ? = inconclusive; . = not tested or not shown; [ ] = another dose, or the depositor's remark. Unless noted, calls follow the shape of the dose curve; as a rule, active = well fitted curve in the direction sought with a large enough effect; inconclusive = small, poorly fitted or top-dose-only effect, or another doubt; inactive = no such curve, though single readings can be large; an effect the other way counts as inactive or inconclusive.

SMILES	uPA surface inh	Sfp PPTase inh	TCR act	ClpP mod
CCOc1cc(/C=C2\C(=O)N(Cc3ccc(C)cc3)C(C)=C2C(=O)OC)ccc1O	-11%	18µM*	-1%	7%
CCC(C)NC(=O)Cn1ccc2cc(S(=O)(=O)N3CCCCCC3)ccc21 (stereo not drawn)	0%	19%	-13%	-3%
CCOc1ccc2c(=O)c(Oc3ccccc3OCC)coc2c1	-1%	-5%	-3%	-5%
COCCn1c(NC(=S)NC(=O)C2CC2)cc(=O)[nH]c1=O	-4%	22µM*	15%	0%
Nc1ccccc1C(=O)C[C@H](N)C(=O)O	10%	71µM*	5%	-1%
Cc1sc2nc(SCC(=O)Nc3c(C)n(C)n(-c4ccccc4)c3=O)n(C)c(=O)c2c1C	5%	50µM*	0%	0%
C=C1CCC[C@]2(C)C[C@H]3OC(=O)C(CNCCN(C)C)[C@H]3CC12 (stereo partly drawn)	?	-5%	-18%	1%
O=C(c1[nH]c(C(F)(F)F)nc1-c1ccccc1)N1CCN(c2cccc(C(F)(F)F)n2)CC1	.	.	.	5%
CC1CN(S(=O)(=O)c2cccc(C(=O)NCC(c3cccs3)N3CCOCC3)c2)CC(C)O1 (stereo not drawn)	-16%	.	4%	0%
Cc1ccc(S(=O)(=O)C(CNC(=O)C(=O)NCCc2ccc(F)cc2)c2cccs2)cc1 (stereo not drawn)	.	.	.	1%
Cc1cccc(C2NC(=O)c3c(sc(C)c3C)N2)c1O (stereo not drawn)	5%	89µM*	0%	-5%
CSc1sc2ccccc2[n+]1CCCS(=O)(=O)[O-]	-1%	18µM*	0%	0%
COc1ccc(Oc2c(C)oc3c(CN(C)C)c(O)ccc3c2=O)cc1	.	14%	2%	28µM*
c1csc(-c2nn3c(Cn4nnc5ccccc54)nnc3s2)c1	.	9%	0%	-25%
O=C(Nc1cccs1)Nc1c(F)c(F)c(F)c(F)c1F	-4%	45µM*	-1%[46.1 µM]	-1%
COc1ccc(N2CSC3=C(C#N)C(c4cccc(OC)c4OC)CC(=O)N3C2)cc1 (stereo not drawn)	-24%	3.5µM*	-7%	-3%
COC(=O)c1ccc(C(=O)OC)c(NC(=O)CN(c2ccccc2)S(=O)(=O)N(C)C)c1	-5%	2%	-6%	?
N[C@@H](Cn1ccc(=O)n(Cc2ccccc2C(=O)O)c1=O)C(=O)O	.	56µM*	.	.
CSc1ccccc1NC(=O)C1CC(c2ccccc2Cl)=NO1 (stereo not drawn)	4%	-27%	5%	1%
CC(/C=N/n1c(-c2ccc(C)cc2)n[nH]c1=S)=C\c1ccco1	-2%	50µM*	0%[46.1 µM]	1%
COC(=O)c1c(NC(=O)C2CC2)sc2c1CCN(C(C)=O)C2	0%	14µM*	-3%	?
Cc1ccc(-c2onc3ccc(C=O)cc23)cc1	-2%	-24%	-7%	?
Cc1ccc(/C=N/NC(=O)c2csc(C)c2)o1	.	8%	3%[46.1 µM]	-2%
NC(=NCc1ccc(Cl)cc1Cl)NC(=O)c1nc(Cl)c(N)nc1N	.	25µM*	.	.
C#CCCCO/N=C1/C[C@@H](O)[C@@H](O)[C@@H]2[C@@H]3C(=O)N(C4CCCCC4)C(=O)[C@H]3CC[C@@H]12	.	11%	.	.
SMILES	uPA surface inh	Sfp PPTase inh	TCR act	ClpP mod
COc1ccc(CCNC(=O)c2cc(-c3ccc(C)cc3)nc3n[nH]c(-c4ccccc4)c23)cc1OC	.	.	.	13µM*
Cc1ccc(C(=O)N/C(=C/c2ccco2)C(=O)Nc2cccc(C)c2)cc1	-11%	35µM*	0%	-2%
COC(=O)C1=C(C)N(Cc2ccccc2)C(=NCc2cccc(C(F)(F)F)c2)N[C@H]1c1cccc(F)c1	?	56µM*	2%	-3%
CC(=O)Nc1ccc(S(=O)(=O)c2c(N)n(CCN3CCOCC3)c3nc4ccccc4nc23)cc1	0%	-14%	-8%	32µM*
CCCCn1c(=O)n(Cc2cccc(F)c2)c(=O)c2c1ncn2Cc1ccco1	0%	40µM*	0%	-6%
C=C1C=C(C(F)F)n2ncc(C(=O)N3CCN(c4ccccn4)CC3)c2N1	.	.	.	0%
COc1ccc(OC)c(/C=N/N=C2\SCC(=O)N2Cc2ccco2)c1	3%	56µM*	-1%[46.1 µM]	-16%
Fc1cc2[nH]c(=S)[nH]c2c(Br)c1N1CCSCC1	2%	50µM*	2%	-11%
CCCCCc1ccc(OCCCC[n+]2ccc(C)cc2)c(CCCCC)c1	-14%	50µM*	-2%	-2%
CC1C=CCCOC1c1ccccc1 (stereo not drawn)	.	4%	.	.
Cc1cc(/C=N/Nc2ccc([N+](=O)[O-])cn2)c(C)n1-c1ccc(C(=O)O)cc1	7%	56µM*	-1%	.
N#CCCn1cc(/C=N/O)c(-c2ccc(F)cc2)n1	3%	12%	-3%	-1%
COc1cc([C@@H]2CC(=O)c3c(O)cc(O)cc3O2)ccc1O	.	-14%	.	.
Cc1cc(C)cc(OCC(=O)Nc2cccc(-c3nc4ccccc4[nH]3)c2)c1	.	.	.	4%
CC(=O)Nc1ccc(S(=O)(=O)Nc2nnc(C(C)(C)C)s2)cc1	-2%	-9%	6%	-1%
Cc1ccc(NC(=O)C2(C)CCN2Cc2ccccc2OC(F)F)cc1 (stereo not drawn)	.	.	.	0%
Cc1cccc(N(Cc2cc3ccc(C)cc3[nH]c2=O)S(=O)(=O)c2ccccc2)c1	-13%	7%	-3%	25µM*
CC12CCC=CC1C(c1ccoc1)N(Cc1ccccc1)C2=O (stereo not drawn)	.	-7%	.	.
CC(C)CCOC(=O)C[N+](C)(C)CCOC1CC2CCC1(C)C2(C)C (stereo not drawn)	10µM*	2%	-1%	1%
CCN(CC)C(=O)Cn1cc(S(=O)(=O)CC(=O)Nc2ccc(F)cc2)c2ccccc21	-3%	.	3%	0%
CCOC(=O)NC1(NC2CCCCC2)Oc2ccccc2O1	-26%	56µM*	2%	0%
CC1CCC(=C(C#N)c2nc(-c3cc4ccccc4oc3=O)cs2)CC1 (stereo not drawn)	7%	3%	-8%	3.5µM*
O=C(CCSCCc1ccccn1)Nc1ccc(Cl)cc1	.	.	.	0%
